Structures are written as SMILES. Counter-ions that a name gives are not always drawn.

This is an account of results in the supplement of paper PMC10515830.

What all share (conditions): 10 µM; exposure time 6 h
In experiment [1] the test system is Danio rerio larvae (5 dpf). Briefly: difference in excitability vs DMSO (percentage points); higher = more excitable than DMSO. A digest of the protocol:
(§1)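 Wild-type zebrafish larvae at 5 dpf were kept in 96-well plates and exposed for 6 h to 100 µL egg water holding library compound at a final concentration of 10 µM. From 3 h into exposure, the plates were held at 28.5 ℃ and photographed every 6 s through a 3-h programme of moving lines and 100 ms, 400Hz tones. Each behaviour was scored by Z-LaP Tracker, a DeepLabCut model, and averaged over 48 larvae per compound. Every value gives the compound mean minus the vehicle control mean, in percentage points.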

The subject of experiment [2] is Danio rerio larvae (5 dpf). Briefly: difference in startle response vs DMSO (percentage points); higher = stronger startle than DMSO. Put shortly: as §1
The subject of experiment [3] is Danio rerio larvae (5 dpf). Briefly: difference in activity during first hour vs DMSO (percentage points); higher = more activity than DMSO. Put shortly:
as §1

Experiment [4] relates to Danio rerio larvae (5 dpf). As to the kind of experiment: difference in habituation to acoustic stimuli vs DMSO (percentage points); higher = more habituation than DMSO. A digest of the protocol:
as §1

Experiment [5] has as its system Danio rerio larvae (5 dpf). Briefly: difference in combined optomotor response to red, green and blue moving lines vs DMSO (percentage points); higher = stronger optomotor response than DMSO. Put shortly:
as §1

In the case of `CC[C@H](C)C(=O)O[C@H]1C[C@H](O)C=C2C=C[C@H](C)[C@H](CC[C@@H](O)C[C@@H](O)CC(=O)O)[C@H]21` [Pravastatin (sodium salt)], the difference in excitability in experiment [1] turned out to be 1.5. Besides, in experiment [2], the “difference in startle response” value worked out at 5.8. In experiment [3], the “difference in activity during first hour” value stood at 9.55. For the same compound, in experiment [4], the “difference in habituation to acoustic stimuli” value (from here on “difference in habituation”) was -2.28. Further, the difference in experiment [5] amounted to 1.82.
The matching figures for `Nc1nnc(-c2cccc(Cl)c2Cl)c(N)n1` [Lamotrigine]: 4.96, -1.15, -6.88, 4.75 and 8.87.
The matching figures for `Cc1cnc(NC(=O)C2=C(O)c3ccccc3S(=O)(=O)N2C)s1` [Meloxicam]: 5.53, 6.51, -3.33, 3.11 and 4.63.
On the same counts, the results for `CC(O)C(O)[C@H]1CNc2nc(N)[nH]c(=O)c2N1` (stereo partly drawn) [(6R)-5,6,7,8-tetrahydro-L-Biopterin (hydrochloride)] are 0.358, -1.51, -0.551, 1.85 and 6.59.
`OC[C@H]1NC[C@H](O)[C@@H](O)[C@H]1O` [1-Deoxygalactonojirimycin (hydrochloride)] yielded a difference in excitability in experiment [1] of 1.33. Moreover, the “difference in startle response” value in experiment [2] came out at 1.49. Also, in experiment [3], the “difference in activity during first hour” value amounted to 16.8. Moreover, the “difference in habituation” value in experiment [4] was found to be 3.98. Besides, the difference in experiment [5] amounted to 3.06.
Turning to `CO[C@@]1(NC(=O)Cc2cccs2)C(=O)N2C(C(=O)O)=C(COC(N)=O)CS[C@@H]21` [Cefoxitin (sodium salt)], the difference in excitability in experiment [1] turned out to be 2.72. For the same compound, the “difference in startle response” value in experiment [2] amounted to 3.22. In addition, in experiment [3], the “difference in activity during first hour” value was found to be 3. In addition, the “difference in habituation” value in experiment [4] is 1.06. Further, the difference in experiment [5] worked out at 10.4.
Consider `CCOc1cc(CC(=O)N[C@@H](CC(C)C)c2ccccc2N2CCCCC2)ccc1C(=O)O` [Repaglinide], for which, in experiment [1], the difference in excitability is 2.26. The “difference in startle response” value in experiment [2] amounted to 7.77. Also, in experiment [3], the “difference in activity during first hour” value was 14.4. In experiment [4], the “difference in habituation” value came out at 0.755. For the same compound, the difference in experiment [5] came to 1.85.
On the same counts, the results for `Nc1nc2ccc(OC(F)(F)F)cc2s1` [Riluzole (hydrochloride)] are 12.7, -2.33, 7.76, 3.2 and 11.9.
In experiment [1], `CN1CCN(C2=Nc3cc(Cl)ccc3Nc3ccccc32)CC1` [Clozapine] had a difference in excitability of 9.35. The “difference in startle response” value in experiment [2] was -11.3. The “difference in activity during first hour” value in experiment [3] was 37.7. In experiment [4], the “difference in habituation” value was -6.72. Besides, the difference in experiment [5] worked out at 5.08.
On the same counts, the results for `COC(=O)/C=C/C(=O)OC` [Dimethyl fumarate] are 19.8, -1.87, 20.1, -2.23 and 12.
In experiment [1], `CCCCNc1ccc(C(=O)OCCOCCOCCOCCOCCOCCOCCOCCOCCOC)cc1` [Benzonatate] had a difference in excitability of 6.12. For the same compound, the “difference in startle response” value in experiment [2] came to 1.4. The “difference in activity during first hour” value in experiment [3] is -1.8. In addition, the “difference in habituation” value in experiment [4] was 6.2. The difference in experiment [5] was -0.0866.
`Cn1c(=O)c2c(ncn2C)n(C)c1=O` [Caffeine] had a difference in excitability in experiment [1] of 5.33. In experiment [2], the “difference in startle response” value worked out at 2.45. Further, the “difference in activity during first hour” value in experiment [3] amounted to 2.64. Besides, the “difference in habituation” value in experiment [4] turned out to be 7.15. For the same compound, in experiment [5], the difference is 4.07.
The matching figures for `Nc1ccc(S(=O)(=O)Nc2ncccn2)cc1` [Sulfadiazine]: 11.9, 4.72, 7.75, 1.42 and -1.28.
In turn, `CC(C)[C@H](N)C(=O)OCCOCn1cnc2c(=O)[nH]c(N)nc21` [L-Valacyclovir (hydrochloride)] came in with a difference in excitability in experiment [1] of 6.67. For the same compound, the “difference in startle response” value in experiment [2] came out at 6.55. The “difference in activity during first hour” value in experiment [3] was 5.61. Besides, the “difference in habituation” value in experiment [4] was -8.71. Moreover, the difference in experiment [5] is -5.74.
In the case of `CC(C)C(=O)Nc1ccc([N+](=O)[O-])c(C(F)(F)F)c1` [Flutamide], the difference in excitability in experiment [1] amounted to 2.83. For the same compound, in experiment [2], the “difference in startle response” value is -7. Moreover, in experiment [3], the “difference in activity during first hour” value was -6.35. Besides, the “difference in habituation” value in experiment [4] was -14.3. For the same compound, in experiment [5], the difference is -13.7.
On the same counts, the results for `Cc1ccc(N(CC2=NCCN2)c2cccc(O)c2)cc1` [Phentolamine (mesylate)] are -0.363, 0.261, 20, 5.59 and -2.55.
`CC1=C(C(=O)O)N2C(=O)[C@@H](NC(=O)[C@H](N)c3ccc(O)cc3)[C@H]2SC1` [Cefadroxil (hydrate)] displayed a difference in excitability in experiment [1] of 4.89. In experiment [2], the “difference in startle response” value is -1.88. Moreover, in experiment [3], the “difference in activity during first hour” value amounted to 6.54. Besides, the “difference in habituation” value in experiment [4] is -3.34. Moreover, the difference in experiment [5] was determined as 7.44.
Consider `C=C(CC)C(=O)c1ccc(OCC(=O)O)c(Cl)c1Cl` [Ethacrynic Acid], for which, in experiment [1], the difference in excitability is 4.29. Moreover, the “difference in startle response” value in experiment [2] worked out at 4.46. The “difference in activity during first hour” value in experiment [3] was determined as 19.4. Further, the “difference in habituation” value in experiment [4] is -1.45. For the same compound, in experiment [5], the difference was 6.1.
On the same counts, the results for `CN(C)c1nc(N(C)C)nc(N(C)C)n1` [Altretamine] are -0.899, -2.53, -6.9, -1.7 and 0.893.
In turn, `CNC(=O)c1ccc(N2C(=S)N(c3ccc(C#N)c(C(F)(F)F)c3)C(=O)C2(C)C)cc1F` came in with a difference in excitability in experiment [1] of 13.3. Besides, the “difference in startle response” value in experiment [2] is 4.28. In experiment [3], the “difference in activity during first hour” value was -11. In addition, in experiment [4], the “difference in habituation” value was -1.47. Besides, the difference in experiment [5] is -0.198.
The compound `Cc1ccc(/C(=C\CN2CCCC2)c2cccc(/C=C/C(=O)O)n2)cc1` [Acrivastine] yielded a difference in excitability in experiment [1] of 1.28. For the same compound, the “difference in startle response” value in experiment [2] was -0.645. For the same compound, in experiment [3], the “difference in activity during first hour” value was found to be 0.462. Besides, the “difference in habituation” value in experiment [4] is 0.73. For the same compound, the difference in experiment [5] was -3.37.
In experiment [1], `Cc1cnc(C(=O)NCCc2ccc(S(=O)(=O)NC(=O)NC3CCCCC3)cc2)cn1` [Glipizide] gave a difference in excitability of 0.585. Moreover, the “difference in startle response” value in experiment [2] worked out at 1.17. Besides, the “difference in activity during first hour” value in experiment [3] was -9.11. The “difference in habituation” value in experiment [4] worked out at 5.88. For the same compound, the difference in experiment [5] worked out at 8.81.
On the same counts, the results for `O=P(O)(O)C(O)(Cn1ccnc1)P(=O)(O)O` [Zoledronic Acid (hydrate)] are -0.91, -0.172, 2.53, 0.128 and 6.76.
On the same counts, the results for `COc1c(N2CCNC(C)C2)c(F)cc2c(=O)c(C(=O)O)cn(C3CC3)c12` (stereo not given) [Gatifloxacin] are 15, -3.53, -1.17, 2.86 and 2.83.
For `N=C(N)N/N=C/c1c(Cl)cccc1Cl` [Guanabenz (hydrochloride)], the difference in excitability in experiment [1] was 1.72. In addition, the “difference in startle response” value in experiment [2] amounted to 17.3. Further, the “difference in activity during first hour” value in experiment [3] was -12.1. Further, the “difference in habituation” value in experiment [4] is 5.15. Moreover, in experiment [5], the difference was found to be 8.58.
On to `CO/N=C(\C(=O)N[C@@H]1C(=O)N2C(C(=O)O)=C(CSc3nc(=O)c(O)nn3C)CS[C@H]12)c1csc(N)n1` [Ceftriaxone (sodium salt hydrate)], for which the difference in excitability in experiment [1] stood at 3.71. The “difference in startle response” value in experiment [2] turned out to be 4.15. Further, in experiment [3], the “difference in activity during first hour” value is 12. Also, the “difference in habituation” value in experiment [4] was -2.08. Further, the difference in experiment [5] turned out to be 8.58.
